Experimental data published in ChEMBL document CHEMBL4296182, “CO-ADD screening of NIH NCI Diversity Set V”.
Entries with a potency or affinity are not part of this list.

system: Cryptococcus neoformans; settings: Concentration 20 uM; ASSAY_TEST Inhibition of Fungal Growth; detection method Resazurin; Absorption (OD600-OD570); plate type 384well; NBS; CORNING #3640

| SMILES | Inhibition [%] |
| --- | --- |
| COc1ccc(C(=S)N2CCN(c3ccccc3C)CC2)cc1 | -16.11 |
| N#CC1=CC2CN(Cc3ccccc3)C1C1C(=O)N(c3ccccc3)C(=O)C21 (stereo not drawn) | 18.01 |
| CC1CC=C(O)C12OCC(C)(C)CO2 (stereo not drawn) | -5.4 |
| COc1ccc([N+](=O)[O-])cc1NC(=O)N(C)Cc1ccco1 | -10.86 |
| CCCN=C(S)Nc1ccccc1 | 1.71 |
| OC(COc1ccc(Cl)cc1)CN1CCN(c2cccc(Cl)c2)CC1 (stereo not drawn) | -14.11 |
| COc1ccc2c3c([nH]c2c1)[C@H]1C[C@H]2[C@H](C[C@@H](O)[C@H](OC)[C@H]2CO)CN1CC3 | -8.29 |
| C1COCCN1.O=C(O)C(C=C(Cl)Cl)N1CCOCC1 (stereo not drawn) | -2.22 |
| OC1(Cc2ccccc2)CCNCC1 | -0.07 |
| C/C(=N\O)C1CC(CC(=O)O)C1(C)C (stereo not drawn) | -5.7 |
| Clc1nc(NCCc2ccccc2)c2c[nH]nc2n1 | -10.39 |
| CC(NC(=O)c1ccc(Cl)c(Cl)c1)c1ccc(-c2ccccc2)cc1 (stereo not drawn) | -10.74 |
| O=C(Nc1ccc2ccccc2c1)c1cccc(F)c1 | -2.23 |
| O=C(/C=C/C(=O)N1CCc2ccccc2C1)N1CCc2ccccc2C1 | -10.59 |
| O=C(O)C1OCC2(CO1)COC(C(=O)O)OC2 (stereo not drawn) | -1.34 |
| CC1(C)C2CCC(CN=C(N)CSS(=O)(=O)O)C1C2 (stereo not drawn) | -13.54 |
| CCCCSc1cc(O)nc(N)n1 | -8.65 |
| CCc1oc2ccccc2c1C(=O)c1cc(Br)c(O)c(Br)c1 [BENZBROMARONE] | -6.93 |
